# In PubChem BioAssay (Tox21):
# Values joined by “and” are separate entries in the source; they are usually repeats but may differ in a detail not shown here. Identical values can stand only once. Records with an inconclusive call do not appear. A call without a number means that no potency is given here. Where a structure was tested more than once in an assay, its records may differ in their call. Active and inactive are the calls of the source. Calls follow the shape of the dose curve; as a rule, active = well fitted curve in the direction sought with a large enough effect in the repeat runs; inconclusive = weak or mixed curves; inactive = no such curve, though single readings can be large; an effect the other way counts as inactive or inconclusive.
# Experiments:
# [1] = A CellTox Green Cytotoxicity Assay to monitor cytotoxicity in HEK293 cells - 8 hour (AID 1224884); conditions: CellTox Green fluorescence; series mostly up to 76.8 µM; also: nearly all actives have a fitted effect of over 35% in size; also: potency is read from the fitted curve at half-maximal effect
# Procedure, shortened: (§1)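 Fluorescence intensity, read at 0, 8, 16, 24, 32 and 40 h of compound treatment, reflected dye binding to DNA of dead HEK293 cells; compounds (23 nL, DMSO) were added 5 h after plating cells with reagent.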
# [2] = qHTS RealTime-Glo MT Cell Viability Assay in HepG2 cells - 16 hour (AID 1224885); conditions: RealTime-Glo luminescence; series mostly up to 76.8 µM; also: nearly all actives have a fitted effect of over 50% in size
# Procedure, shortened: (§2)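 HepG2 suspension premixed with RealTime-Glo reagents is plated at 600 cells per well and left 5 h at 37 C/5% CO2. Compounds in DMSO then go in, and bioluminescence reflecting viable cell number is recorded over 40 h.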
# [3] = qHTS RealTime-Glo MT Cell Viability Assay in HEK293 cells - 24 hour (AID 1224886); conditions: RealTime-Glo luminescence; series mostly up to 76.8 µM; also: nearly all actives have a fitted effect of over 50% in size; also: potency is read from the fitted curve at half-maximal effect; as to activity change, negative = cytotoxicity: top concentration of the series differs between compounds
# Procedure, shortened: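 Reads taken at 0, 8, 16, 24, 32 and 40 h from the same wells. HEK293 cells (600/well) carried RealTime-Glo reagents from seeding, with compound added after a 5 h settle at 37 C.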
# [4] = qHTS RealTime-Glo MT Cell Viability Assay in HEK293 cells - 8 hour (AID 1224887); conditions: RealTime-Glo luminescence; series mostly up to 76.8 µM; also: top concentration of the series differs between compounds; nearly all actives have a fitted effect of over 50% in size
# Procedure, shortened: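 Viable HEK293 cells reduce a cell-permeant prosubstrate; the product diffuses out and is consumed by NanoLuc in the medium to give light. Compounds went in after a 5 h incubation and plates were read over the treatment course.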
# [5] = A CellTox Green Cytotoxicity Assay to monitor cytotoxicity in HEK293 cells - 16 hour (AID 1224888); conditions: CellTox Green fluorescence; series mostly up to 76.8 µM; also: nearly all actives have a fitted effect of over 35% in size
# Procedure, shortened: as §1
# [6] = qHTS RealTime-Glo MT Cell Viability Assay in HepG2 cells - 0 hour (AID 1224889); conditions: RealTime-Glo luminescence; series mostly up to 76.8 µM; also: nearly all actives have a fitted effect of over 50% in size
# Procedure, shortened: as §2
# [7] = A CellTox Green Cytotoxicity Assay to monitor cytotoxicity in HepG2 cells - 8 hour (AID 1224890); conditions: CellTox Green fluorescence; series mostly up to 76.8 µM; also: nearly all actives have a fitted effect of over 45% in size; also: potency is read from the fitted curve at half-maximal effect
# Procedure, shortened: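 Using 1536-well format, dye-containing HepG2 suspension was seeded, allowed 5 h at 37 C/5% CO2, dosed by pintool with compounds, positive and negative controls, and imaged for fluorescence across 40 h.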
# [8] = qHTS assay to identify small molecule antagonists of the estrogen receptor alpha (ER-alpha) signaling pathway using the BG1 cell line in the presence of 0.1 nM 17-beta-estradiol - cell viability counter screen (AID 1259241); conditions: VM7Luc4E2 (BG1) viability, CellTiter-Fluor protease, 22 h, 0.1 nM estradiol agonist added; series mostly up to 92.4 µM; also: nearly all actives have a fitted effect of over 40% in size
# Procedure, shortened: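 Following 5 days in phenol red-free medium with charcoal-stripped serum, VM7Luc4E2 cells received test compounds alongside 0.1 nM 17beta-estradiol (final) at 37C for 22 hr. Live cells were then quantified via protease-substrate fluorescence.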
# [9] = qHTS assay to identify small molecule antagonists of the androgen receptor (AR) signaling pathway using the MDA cell line in the presence of 0.5 nM R1881 - cell viability counter screen (AID 1259242); conditions: MDA-kb2 viability, CellTiter-Fluor protease fluorescence, 16 h; series mostly up to 92.4 µM; also: nearly all actives have a fitted effect of over 45% in size
# Procedure, shortened: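 Viability of MDA-kb2 cells was multiplexed with the luciferase AR readout; after 16 hr with compounds and R1881 at 0.5 nM final, CellTiter-Fluor fluorescence was recorded.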
# [10] = molecular target: Androgen receptor (Homo sapiens) (UniProt P10275); assay: qHTS assay to identify small molecule antagonists of the androgen receptor (AR) signaling pathway using the MDA cell line in the presence of 0.5 nM R1881 (AID 1259243); conditions: MDA-kb2 MMTV-luciferase, R1881 0.5 nM, 16 h; series mostly up to 92.4 µM; also: nearly all actives have a fitted effect of over 50% in size
# Procedure, shortened: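 Reporter cells cultured without CO2 receive test chemicals, then 0.5 nM R1881 final; after 16 hr at 37C, ONE-Glo is added and light output recorded.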
# Androgen receptor (Homo sapiens), sequence (P10275 whole entry, looked up): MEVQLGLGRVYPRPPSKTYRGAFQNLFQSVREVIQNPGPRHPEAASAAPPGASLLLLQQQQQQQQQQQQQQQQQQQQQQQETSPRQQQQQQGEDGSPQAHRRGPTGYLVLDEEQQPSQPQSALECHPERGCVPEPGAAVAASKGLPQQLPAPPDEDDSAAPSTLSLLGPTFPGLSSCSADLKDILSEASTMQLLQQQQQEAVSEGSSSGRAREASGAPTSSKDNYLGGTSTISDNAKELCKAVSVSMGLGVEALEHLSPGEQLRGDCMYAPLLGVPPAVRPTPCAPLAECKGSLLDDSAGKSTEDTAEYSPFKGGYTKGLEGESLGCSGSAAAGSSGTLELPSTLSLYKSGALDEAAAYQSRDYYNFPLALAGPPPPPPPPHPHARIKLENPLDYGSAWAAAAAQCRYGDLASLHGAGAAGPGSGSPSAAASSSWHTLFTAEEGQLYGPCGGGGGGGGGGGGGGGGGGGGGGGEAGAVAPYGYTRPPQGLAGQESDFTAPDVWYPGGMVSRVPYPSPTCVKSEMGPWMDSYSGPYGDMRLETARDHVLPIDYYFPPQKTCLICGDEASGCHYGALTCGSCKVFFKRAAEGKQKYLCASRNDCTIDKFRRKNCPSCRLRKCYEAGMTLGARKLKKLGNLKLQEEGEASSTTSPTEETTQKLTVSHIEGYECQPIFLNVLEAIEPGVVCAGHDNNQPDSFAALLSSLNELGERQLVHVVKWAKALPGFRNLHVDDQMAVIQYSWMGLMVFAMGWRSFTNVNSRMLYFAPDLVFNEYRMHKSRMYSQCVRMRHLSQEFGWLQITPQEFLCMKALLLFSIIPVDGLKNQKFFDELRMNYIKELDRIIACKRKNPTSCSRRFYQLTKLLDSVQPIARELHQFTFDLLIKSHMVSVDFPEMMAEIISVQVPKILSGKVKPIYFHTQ
Structure (SMILES),Potency [1],outcome [2],Potency [3],outcome [4],Potency [5],outcome [6],Potency [7],Potency [8],outcome [9],Potency [10],"activity change, negative = cytotoxicity [3]"
CC(Br)C(=O)O (stereo unspecified),inactive,inactive,inactive,inactive,inactive,inactive,inactive,inactive,inactive,,
O=Cc1cccc(Oc2ccccc2)c1,inactive,inactive,inactive,inactive,inactive,inactive,inactive,inactive,inactive,,
O=S(=O)(c1ccc(Cl)cc1)c1cc(Cl)c(Cl)cc1Cl,inactive,inactive,inactive,inactive,inactive,inactive,inactive,inactive,inactive,,
c1ccc(OP(Oc2ccccc2)Oc2ccccc2)cc1,inactive,inactive,inactive,inactive,inactive,inactive,inactive,inactive,inactive,,
CCCCCCCCCl,inactive,inactive,inactive,inactive,inactive,inactive,inactive,inactive,inactive,,
CCOP(OCC)OCC,inactive,inactive,inactive,inactive,inactive,inactive,inactive,,inactive,,
O=NN1CCCCCCC1,inactive,inactive,inactive,inactive,inactive,inactive,inactive,inactive,inactive,,
C#CC(C)(C)NC(=O)c1cc(Cl)cc(Cl)c1,inactive,inactive,inactive,inactive,inactive,inactive,inactive,,inactive,,
CN(C)[C@@H]1C(=O)C(C(N)=O)=C(O)[C@@]2(O)C(=O)C3=C(O)c4c(O)cccc4[C@@](C)(O)[C@H]3C[C@@H]12,inactive,inactive,inactive,inactive,inactive,inactive,inactive,inactive,inactive,,
Cc1[nH]c(=O)n(C(C)(C)C)c(=O)c1Cl,inactive,inactive,inactive,inactive,inactive,inactive,inactive,inactive,inactive,inactive,
ClCCBr,inactive,inactive,inactive,inactive,inactive,inactive,inactive,,inactive,,
O=NN1CCCC1,inactive and 21.9 µM (active),inactive,inactive,inactive,inactive,inactive,inactive and 38.9 µM (active),inactive,inactive,,
CC(C)N1C(=O)c2ccccc2NS1(=O)=O,inactive,inactive,inactive,inactive,inactive,inactive,inactive,inactive,inactive,,
CN=C=S,inactive,inactive,inactive,inactive,inactive,inactive,inactive,inactive,inactive,,
CCNc1nc(NC(C)(C)C)nc(SC)n1,inactive,inactive,43.1 µM (active),inactive,inactive,inactive,inactive,inactive,inactive,,
Nc1ccc(Oc2ccc(N)cc2)cc1,inactive,inactive,inactive,inactive,inactive,inactive,inactive,inactive,inactive,,
CC(C)(C)OOC(C)(C)C,inactive,inactive,inactive,inactive,inactive,inactive,inactive,inactive,inactive,,
Clc1ccc(Cl)cc1,inactive,inactive,inactive,inactive,inactive,inactive,inactive,,inactive,,
ClCc1cccnc1,inactive,inactive,inactive,inactive,inactive,inactive,inactive,inactive,inactive,,
CCOP(=S)(OCC)Oc1cnc2ccccc2n1,inactive,inactive,inactive,inactive,inactive,inactive,inactive,inactive,inactive,,
CC(C)C#N,inactive,inactive,inactive,inactive,inactive,inactive,inactive,,inactive,,
CCC[CH2][Sn]([Cl])([Cl])[Cl],inactive,inactive,inactive,inactive,inactive,inactive,inactive,inactive,inactive,,
COP(N)(=O)SC (stereo unspecified),inactive,inactive,inactive,inactive,inactive,inactive,inactive,inactive,inactive,,
CCCCOC(=O)c1ccccc1C(=O)OCCCC,inactive,inactive,inactive,inactive,inactive,inactive,inactive,inactive,inactive,,
CCN(CC)CCO,inactive,inactive,inactive,inactive,inactive,inactive,inactive,inactive,inactive,,
C=CC(N)=O,inactive,inactive,inactive,inactive,inactive,inactive,inactive,,inactive,,
CCCCCOC(=O)c1ccccc1C(=O)OCCCCC,inactive,inactive,inactive,inactive,inactive,inactive,inactive,inactive,inactive,,

Structure (SMILES),Potency [1],outcome [2],Potency [3],outcome [4],Potency [5],outcome [6],Potency [7],Potency [8],outcome [9],Potency [10],"activity change, negative = cytotoxicity [3]"
Cc1ccc([N+](=O)[O-])cc1C,inactive,inactive,inactive,inactive,inactive,inactive,inactive,,inactive,,
Cc1cccc([N+](=O)[O-])c1,inactive,inactive,inactive,inactive,inactive,inactive,inactive,inactive,inactive,,
[O-][Cl+2]([O-])O,inactive,inactive,inactive,inactive,inactive,inactive,inactive,inactive,inactive,,
OCCN(CCO)CCO,inactive,inactive,inactive,inactive,inactive,inactive,inactive,inactive,inactive,,
CC(Oc1ccc(Cl)cc1Cl)C(=O)O (stereo unspecified),inactive,inactive,inactive,inactive,inactive,inactive,inactive,inactive,inactive,,
CC1C=[C-]C=C1.[C-]#[O+].[C-]#[O+].[C-]#[O+].[Mn],inactive,inactive,inactive,inactive,inactive,inactive,inactive,inactive,inactive,,
Nc1ccccc1C(=O)O,inactive,inactive,inactive,inactive,inactive,inactive,inactive,,inactive,,
COc1ccc2c3c1O[C@H]1[C@@H](O)C=C[C@H]4[C@@H](C2)N(C)CC[C@@]341,inactive,inactive,48.2 µM (active) and inactive,inactive,inactive,inactive,inactive,inactive,inactive,,
OC(O)C(Cl)(Cl)Cl,inactive,inactive,inactive,inactive,inactive,inactive,inactive,inactive,inactive,,
CN1C(=O)CN=C(c2ccccc2)c2cc(Cl)ccc21,inactive,inactive,inactive,inactive,,inactive,inactive,,inactive,,
C1CC2OC2CC1C1CO1 (stereo unspecified),inactive,inactive,inactive,inactive,inactive,inactive,inactive,,inactive,,
C#CCN(C)[C@H](C)Cc1ccccc1,inactive,inactive,inactive,inactive,,inactive,inactive,,inactive,,
CN(C)N=O,inactive,inactive,inactive,inactive,inactive,inactive,inactive,,inactive,,
O=C1CCCN1,inactive,inactive,inactive,inactive,,inactive,inactive,,inactive,,
O=c1ccc(=O)[nH][nH]1,inactive,inactive,inactive,inactive,inactive,inactive,inactive,,inactive,inactive,
CCOC(=O)c1ccccc1C(=O)OCC,inactive,inactive,inactive,inactive,,inactive,inactive,inactive,inactive,,
CON(C)C(=O)Nc1ccc(Cl)c(Cl)c1,inactive,inactive,inactive and 43.6 µM (active),inactive,,inactive,inactive,,inactive,,
Cc1cc(-c2cc(C)c(N)c(C)c2)cc(C)c1N,inactive,,inactive,inactive,inactive,inactive,inactive,inactive,inactive,,
O=[N+]([O-])c1ccccc1,inactive,inactive,inactive,inactive,,inactive,inactive,inactive,inactive,,
CN(N=O)c1ccccc1,inactive,inactive,inactive,inactive,inactive,inactive,inactive,,inactive,,
CC(C)OC(=O)Nc1cccc(Cl)c1,inactive,inactive,inactive,,,inactive,inactive,inactive,inactive,,
C=C(C)CCl,inactive,inactive,,inactive,,inactive,inactive,,inactive,inactive,6.36% [at 6.97 µM] (inactive)
C=CCO,inactive and 27.5 µM (active),inactive,inactive,inactive,,inactive,inactive and 27.5 µM (active),inactive,inactive,,
CC(C)(C)C(O)(CCc1ccc(Cl)cc1)Cn1cncn1 (stereo unspecified),inactive,inactive,49.6 µM (active) and 54.9 µM (active),,,inactive,inactive,inactive,inactive,,
CNC(=O)Oc1ccccc1OC(C)C,inactive,inactive,inactive,inactive,inactive,inactive,inactive,,inactive,,
COC(=O)c1ccccc1N,inactive,inactive,inactive,inactive,,inactive,inactive,inactive,inactive,,
COC(=O)c1ccccc1C(=O)OC,inactive,inactive,inactive,inactive,,inactive,inactive,inactive,inactive,,
